For assay [1], the system named is Vero E6 infected with SARS-CoV-2. Kind of assay: morphology score (similarity to uninfected cells); higher = more like uninfected cells. Conditions: 24 h.
Assay [2] shares this test system. The assay is described as follows: SARS-CoV-2 infection rate relative to infected DMSO; higher = more infection, active = 60 or less. Conditions: 24 h.

Structures can show the parent of a compound that is named as a salt.

As for `O=c1[nH]cnc2c1cnn2[C@@H]1O[C@H](CO)[C@@H](O)[C@H]1O` [allopurinol-riboside] (10 µM), the morphology score in assay [1] was 0.0253. Besides, in assay [2], the SARS-CoV-2 infection rate was 109% (inactive).
Taken in the same sequence, the figures for `C=CC1=C(C)c2cc3[nH]c(cc4nc(cc5[nH]c(cc1n2)c(C)c5CCC(=O)O)C(CCC(=O)O)=C4C)c(C)c3C=C` [protoporphyrin-IX] (10 µM) were -0.0298 and 115% (inactive).
The molecule `O=[N+]([O-])c1cc2nc(O)c(O)nc2cc1[N+](=O)[O-]` (10 µM) returned a morphology score in assay [1] of 0.165. In addition, in assay [2], the SARS-CoV-2 infection rate is 100% (inactive).
Take `C[C@@H](N)[C@@H](O)c1ccccc1` [1S,2R-phenylpropanolamine] (10 µM): in assay [1], the morphology score is -0.131. In assay [2], the SARS-CoV-2 infection rate is 114% (inactive).
In assay [1], `Cc1cc(NS(=O)(=O)c2ccc(N)cc2)no1` [sulfamethoxazole] (10 µM) gave a morphology score of 0.128. Moreover, the SARS-CoV-2 infection rate in assay [2] was 94.5% (inactive).
With `O=C(O)CC(S)C(=O)O` (stereo not drawn) [mercaptosuccinic-acid] (10 µM), the morphology score in assay [1] is -0.089. Also, the SARS-CoV-2 infection rate in assay [2] was 108% (inactive).
In turn, `COc1cccc2c1C(=O)c1c(O)c3c(c(O)c1C2=O)C[C@@](O)(C(=O)CO)C[C@@H]3O[C@H]1C[C@H](N)[C@@H](O)[C@H](C)O1` [Epirubicin Hydrochloride] (10 µM) displayed a morphology score in assay [1] of -0.016. Also, the SARS-CoV-2 infection rate in assay [2] was 108% (inactive).
`CCCCc1nc(Cl)c(C(=O)O)n1Cc1ccc(-c2ccccc2-c2nn[nH]n2)cc1` [carboxylosartan] (10 µM): the morphology score in assay [1] was -0.00666. Also, in assay [2], the SARS-CoV-2 infection rate is 106% (inactive).
With `CC[C@H](C)C[C@H](C)CCCCCCCCC(=O)N[C@H]1C[C@@H](O)[C@@H](NCCN)NC(=O)[C@@H]2[C@@H](O)CCN2C(=O)[C@H]([C@H](O)CCN)NC(=O)[C@H]([C@H](O)[C@@H](O)c2ccc(O)cc2)NC(=O)[C@@H]2C[C@@H](O)CN2C(=O)[C@H]([C@@H](C)O)NC1=O` [caspofungin] (10 µM), the morphology score in assay [1] was -0.0128. The SARS-CoV-2 infection rate in assay [2] is 108% (inactive).
For the molecule `N=C(N)NCCC[C@@H](N)C(=O)N[C@@H](CCCNC(=N)N)C(=O)N1CCC[C@H]1C(=O)N1C[C@H](O)C[C@H]1C(=O)NCC(=O)N[C@@H](Cc1cccs1)C(=O)N[C@@H](CO)C(=O)N1Cc2ccccc2C[C@@H]1C(=O)N1[C@H](C(=O)N[C@@H](CCCNC(=N)N)C(=O)O)C[C@@H]2CCCC[C@@H]21` [icatibant-acetate] (10 µM), the morphology score in assay [1] came out at 0.105. Also, the SARS-CoV-2 infection rate in assay [2] is 102% (inactive).
As for `Cc1[nH]c(/C=C2\C(=O)Nc3ccc(S(=O)(=O)Cc4c(Cl)cccc4Cl)cc32)c(C)c1C(=O)N1CCC[C@@H]1CN1CCCC1` (0.833333 µM), in assay [1], the morphology score was 0.159. The SARS-CoV-2 infection rate in assay [2] is 106% (inactive).
In turn, `CCNC(=O)NS(=O)(=O)c1sc(CC(C)C)cc1-c1ccc(Cn2c(-c3ccccc3)nc(OC)c2C=O)cc1` (10 µM) displayed a morphology score in assay [1] of 0.159. Moreover, in assay [2], the SARS-CoV-2 infection rate is 97% (inactive).
`CCC(N)C(O)c1ccc(O)c(O)c1` (stereo not drawn) [ethylnorepinephrine] (10 µM) yielded a morphology score in assay [1] of -0.108. In addition, in assay [2], the SARS-CoV-2 infection rate is 106% (inactive).
In assay [1], `COc1ccc2[nH]c([S@@+]([O-])Cc3ncc(C)c(OC)c3C)nc2c1` [esomeprazole] (10 µM) had a morphology score of -0.181. Besides, in assay [2], the SARS-CoV-2 infection rate is 110% (inactive).
In assay [1], `C/C=C1\NC(=O)[C@H]2CSSCC/C=C/[C@H](CC(=O)N[C@H](C(C)C)C(=O)N2)OC(=O)[C@H](C(C)C)NC1=O` [romidepsin] (10 µM) showed a morphology score of -0.211. The SARS-CoV-2 infection rate in assay [2] was 114% (inactive).
Take `COc1cc(C(=O)NCCCCCC(=O)O)cc(OC)c1OC` [capobenic-acid] (10 µM): in assay [1], the morphology score is 0.0878. For the same molecule, the SARS-CoV-2 infection rate in assay [2] was 108% (inactive).
Turning to `Cc1ncc(CO)c(CO)c1O` [pyridoxine] (10 µM), the morphology score in assay [1] amounted to 0.0823. Besides, the SARS-CoV-2 infection rate in assay [2] was 108% (inactive).
Taken in the same sequence, the figures for `Cc1c(C)c2c(c(C)c1O)CCC(C)(COc1ccc(CC3SC(=O)NC3=O)cc1)O2` (stereo not drawn) [troglitazone] (10 µM) were 0.342 and 89% (inactive).
`N=C(Nc1ccccc1)Nc1ccccc1` [diphenylguanidine] (10 µM) returned a morphology score in assay [1] of 0.216. In addition, the SARS-CoV-2 infection rate in assay [2] is 98% (inactive).
For the molecule `C[S+]([O-])CCCCN=C=S` (stereo not drawn) [sulforaphane] (10 µM), the morphology score in assay [1] stood at 0.924. The SARS-CoV-2 infection rate in assay [2] was 6.5% (active).
Regarding `CCn1cc(C(=O)O)c(=O)c2cc(F)c(N3CCNCC3)nc21` [enoxacin] (10 µM), the morphology score in assay [1] was found to be 0.124. The SARS-CoV-2 infection rate in assay [2] is 105% (inactive).
Take `Cc1c(Cc2ccc3ccccc3n2)c2cc(F)ccc2n1CC(=O)O` (10 µM): the morphology score in assay [1] was 0.0108. Besides, the SARS-CoV-2 infection rate in assay [2] was 102% (inactive).
Regarding `COc1cccc(-c2ccc(NC(=O)C3=C(C(=O)O)CCC3)c(F)c2)c1` (10 µM), the morphology score in assay [1] is 0.159. Moreover, the SARS-CoV-2 infection rate in assay [2] is 94.5% (inactive).
`CC(C)(C)c1cc(/C=C(\C#N)C(N)=S)cc(C(C)(C)C)c1O` [tyrphostin-AG-879] (0.833333 µM) had a morphology score in assay [1] of 0.166. The SARS-CoV-2 infection rate in assay [2] is 102% (inactive).
